High-throughput results from PubChem BioAssay.
In the library only some 1.8% were active in any assay of this set; here they are far more common.
MsrA inhibitor: bovine MsrA inhibition. purified bovine MsrA, absorbance read-out. inhibition, % at 15.5 µM. 360,000 compounds, 0.75% hits; in the data active means inhibition above about 4.5%
NPR2 activator: GC-B (human) receptor activation | HEK293-GC-B cells, CNP EC30, cGMP TR-FRET; 0% at EC30 CNP, 100% saturating CNP | activation, % at 10 µM | 370,000 compounds, 0.11% hits;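 active means activation at 10 µM reaching about 35% in either raw or pattern-adjusted values, limit read from the data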
Target sequence (P20594 whole entry, looked up): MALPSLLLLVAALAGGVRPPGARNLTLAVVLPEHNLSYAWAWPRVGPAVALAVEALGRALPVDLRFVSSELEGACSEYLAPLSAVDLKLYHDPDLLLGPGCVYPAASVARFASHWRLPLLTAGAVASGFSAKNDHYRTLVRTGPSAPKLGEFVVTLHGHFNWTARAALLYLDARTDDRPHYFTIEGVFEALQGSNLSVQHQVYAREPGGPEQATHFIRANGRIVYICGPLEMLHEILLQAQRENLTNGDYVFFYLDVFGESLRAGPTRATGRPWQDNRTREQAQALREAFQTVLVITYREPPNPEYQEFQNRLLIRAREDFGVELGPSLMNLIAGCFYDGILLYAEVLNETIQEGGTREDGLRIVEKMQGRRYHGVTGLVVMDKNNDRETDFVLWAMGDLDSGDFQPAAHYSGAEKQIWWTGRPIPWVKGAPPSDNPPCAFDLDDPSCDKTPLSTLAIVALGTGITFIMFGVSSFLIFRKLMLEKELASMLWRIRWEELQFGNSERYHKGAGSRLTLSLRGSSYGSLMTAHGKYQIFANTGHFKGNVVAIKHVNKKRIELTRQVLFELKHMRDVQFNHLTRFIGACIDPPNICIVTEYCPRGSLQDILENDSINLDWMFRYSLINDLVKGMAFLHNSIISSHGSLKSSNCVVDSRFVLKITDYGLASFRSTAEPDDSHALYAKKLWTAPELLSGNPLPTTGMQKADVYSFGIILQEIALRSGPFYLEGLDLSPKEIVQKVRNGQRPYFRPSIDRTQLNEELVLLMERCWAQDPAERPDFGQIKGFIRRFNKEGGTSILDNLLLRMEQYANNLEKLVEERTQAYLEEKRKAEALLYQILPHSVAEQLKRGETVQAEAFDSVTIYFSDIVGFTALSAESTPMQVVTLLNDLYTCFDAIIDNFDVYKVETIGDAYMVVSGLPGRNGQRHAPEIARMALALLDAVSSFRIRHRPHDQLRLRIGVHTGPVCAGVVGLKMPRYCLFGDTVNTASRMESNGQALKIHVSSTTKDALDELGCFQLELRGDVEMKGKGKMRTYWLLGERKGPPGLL
GC-A act: GC-A (human) enzyme activation; HEK293 GC-A cells, cGMP TR-FRET, EC30 ANP; 0% at EC30 ANP, 100% saturating ANP; activation, % at 10 µM; 370,000 compounds, 0.14% hits; AID 1671463; in the data active means activation above about 40%
bovine MsrA act: bovine methionine sulfoxide reductase A activation; purified bovine MsrA, absorbance read-out; activation, % at 10.6 µM; 360,000 compounds, 0.3% hits; AID 602163; in the data active means activation above about 7.5%
HTR2A ag: agonists of mouse serotonin 5-HT2A receptor (HTR2A); P35363; CHO-K1 mHTR2A beta-arrestin complementation, luminescence; percent of 30 µM serotonin response; 360,000 compounds, 0.66% hits; AID 624169; activation, % at 7.6 µM;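 active means activation above a run cutoff, the mean activation of all tested compounds plus 3 SD, cut at about 14% in these data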
MsrA act confirm: bovine methionine sulfoxide reductase A activation confirmed; purified bovine MsrA, absorbance read-out; shares compounds with bovine MsrA act; AID 602270; activation, % at 10.6 µM; 1,000 compounds, 12% hits; in the data active means activation above about 4%;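 further: enzyme coupled to thioredoxin and thioredoxin reductase with NADPH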
Of the large screens only hits and unclear results are named; the others gave an inactive call (follow-up assays come after a bar, where shown); ! = repeats disagree.

CCC(CO)Nc1cccc2c1S(=O)(=O)N(Cc1cn(Cc3cccc(F)c3)nn1)Cc1ccccc1O2 (stereo not given)	none (no result: MsrA inhibitor, bovine MsrA act, HTR2A ag)
O=C1CN(C(=O)c2ccc(Br)o2)C(c2ccccc2)c2cc(Br)ccc2N1 (stereo not given)	none
CC1CCCC(C)N1/N=C/c1cc(Br)cc(Br)c1O (stereo not given)	bovine MsrA act 9.2 | MsrA act confirm inactive
Cc1cccc(NCc2ccccc2O)c1C	bovine MsrA act 14.9 | MsrA act confirm inactive
c1ccc(-c2c[nH]c3ccc(OCc4ccc5ccccc5n4)c(-c4ccccc4)c23)cc1	none (no result: MsrA inhibitor, bovine MsrA act, HTR2A ag)
CCOC(=O)C1CCCN(C(=O)CCCn2nnnc2CN2CCOCC2)C1 (stereo not given)	bovine MsrA act 15 | MsrA act confirm inactive
CCCCC(=O)NNC(=S)NC(=O)c1ccc(C)cc1	none
O=C(CSCc1ccc(Cl)cc1)NN=C1CCCC1	bovine MsrA act 8.1 | MsrA act confirm inactive
CCc1ccc(C2CC(c3ccccc3Cl)Nc3nc(N)nn32)cc1 (stereo not given)	bovine MsrA act 9.4 | MsrA act confirm inactive
CC1(C)Cc2c(sc(NC(=O)COc3ccc(Cl)cc3)c2C(N)=O)C(C)(C)N1	bovine MsrA act 12 | MsrA act confirm inactive
C[C@H]1COc2cc(Br)ccc2S(=O)(=O)N1Cc1cn(CCC2OCCCO2)nn1	none (no result: MsrA inhibitor, bovine MsrA act, HTR2A ag)
CC(C)CN(CCCNC(=O)CC1Oc2ccccc2NC1=O)CC(C)C (stereo not given)	bovine MsrA act 8.6 | MsrA act confirm inactive
CC(C)c1ccc(C(=O)CSc2ncn[nH]2)cc1	bovine MsrA act 14 | MsrA act confirm inactive
NC(=O)c1cc(S(=O)(=O)N2CCCC2)ccc1OCCOc1ccccc1F	bovine MsrA act 11 | MsrA act confirm inactive
COc1ccc(CNCC#Cc2ccc(C)cc2)c(OC)c1	none (no result: MsrA inhibitor, bovine MsrA act, HTR2A ag)
CC(C)C(=O)Nc1nnc(SCC(=O)NCc2ccc3c(c2)OCO3)s1	none
CCN(CC)S(=O)(=O)c1ccc(NC(=O)CNC2CCCCC2)cc1	bovine MsrA act 8.4 | MsrA act confirm inactive
O=C(N[C@H]1C[C@@H]2O[C@@H](CO)CC[C@@H]2O[C@@H]1CCc1ccc(-c2cccnc2)cc1)c1cccc(F)c1	none (no result: MsrA inhibitor, bovine MsrA act, HTR2A ag)
CCc1cccc(CC)c1NC(=O)/C(C#N)=C/c1ccccc1C(F)(F)F	bovine MsrA act 11 | MsrA act confirm inactive
Cc1ccnc(NC(=O)c2ccc(NC(=O)CC3SC(N4CCCC4)=NC3=O)cc2)c1 (stereo not given)	none
COC(=O)[C@]12C[C@H](CC(=O)NCCc3ccccc3OC)C(=O)N(Cc3ccccc3)C1=C[C@H](C(C)(C)C)O[C@@H]2C	none (no result: bovine MsrA act, HTR2A ag)
CCc1cc2c(-c3ccccc3)cc(=O)oc2cc1OC(=O)c1cccs1	bovine MsrA act 11.1 | MsrA act confirm inactive
COc1ccc(Cn2ccc3ccc(-c4ccc5ccn(Cc6ccccc6)c5c4)cc32)cc1	none (no result: MsrA inhibitor, bovine MsrA act, HTR2A ag)
CN(C)C(=O)N1CCN(C(=O)c2ccco2)CC1	none
Cc1cc(N2CCN(Cc3ccc4c(c3)OCO4)CC2)n2nc(C)nc2n1	none (no result: MsrA inhibitor, bovine MsrA act, HTR2A ag)
CCCCCCCCN1C(=O)[C@@H](CC(=O)N2CCCCC2)C[C@@]2(C(=O)OC)C1=C[C@H](COCc1ccccc1)O[C@@H]2C	none (no result: MsrA inhibitor, bovine MsrA act, HTR2A ag)
CCOC(=O)/C(C#N)=C\N(C)C	none
COc1ccc(-c2nc(CS(=O)CC(=O)NCCCN3CCCC3)c(C)o2)cc1OC (stereo not given)	none
C[C@@H]1/C=C/CC(=O)N[C@H](c2ccccc2)[C@H](C)/C=C/CC(=O)N[C@@H]1c1ccccc1	none (no result: MsrA inhibitor, bovine MsrA act, HTR2A ag)
COc1cccc(NC(=O)COC(=O)Cn2c(C)csc2=O)c1	none
C[C@H](O)[C@@H]1C(=O)N2CCc3c([nH]c4ccccc34)[C@@H]2C[C@@H]1N(C)Cc1ccc(Cl)cc1	bovine MsrA act 7.8 | MsrA act confirm inactive
COc1ccc(OC)c(S(=O)(=O)N2CCCCC2C(=O)N2CCN(Cc3ccc(F)cc3)CC2)c1 (stereo not given)	none (no result: MsrA inhibitor, bovine MsrA act, HTR2A ag)
COc1ccc(CN(C(=O)c2ccco2)c2ccc(C)cc2)cc1OC	bovine MsrA act 7.9 | MsrA act confirm inactive
C[C@H](CO)N1C[C@H](C)[C@@H](CN(C)CC2CC2)Oc2c(NC(=O)C3CC3)cccc2C1=O	none
O=C(O)C1CSC(CCc2ccccc2)N1 (stereo not given)	bovine MsrA act 7.8 | MsrA act confirm inactive
O=C(Nc1ccccc1F)c1coc(=O)c(Br)c1	none
C=CCOc1ccc(Oc2cc(C)nc(SC)n2)nn1	bovine MsrA act 12.6 | MsrA act confirm inactive
O=Nc1c(O)c2ccccc2c2ccccc12	bovine MsrA act 20 | MsrA act confirm 13
C=CCn1cccc(C(=O)Nc2ccc(Cl)cc2)c1=O	bovine MsrA act 7.8 | MsrA act confirm inactive
CCOC(=O)N1CCN(c2c(F)cc3[nH]c(=S)[nH]c3c2Br)CC1	bovine MsrA act 11.9 | MsrA act confirm inactive
CC(C)(C)NC(=S)NNC(=O)[C@H]1C[C@@H]1c1ccccc1	bovine MsrA act 8.5 | MsrA act confirm inactive
O=C(CCCc1ccccc1)NCCC1=CCCCC1	bovine MsrA act 8.5 | MsrA act confirm inactive
Cc1cccn2c(=O)nc(SCC(=O)NCCc3ccccc3)nc12	none
C#CCC1c2ccccc2CCN1CC=C (stereo not given)	none (no result: bovine MsrA act, HTR2A ag)
COc1ccc(-c2noc(C3CCCN(C(=O)Nc4cccc(C)c4)C3)n2)cc1 (stereo not given)	none (no result: MsrA inhibitor, bovine MsrA act, HTR2A ag)
COc1ccc(NC(=O)c2ccc(CN3CCN(c4ccccc4)CC3)cc2)cc1	none
O=C1c2ccccc2C(=O)c2[nH]c(=O)[nH]c21	bovine MsrA act 15 | MsrA act confirm inactive
CCOC(=O)Cc1nnc(NC(=O)CSc2nncn2C)s1	none
Nc1nc2cc3c(cc2cc1C(=O)NCCc1c[nH]c2ccccc12)OCO3	none (no result: bovine MsrA act, HTR2A ag)
COc1ccc(N2CCN(C(c3nnnn3C3CCCC3)C(C)C)CC2)cc1 (stereo not given)	bovine MsrA act 8.9 | MsrA act confirm inactive
COc1ccc(C)cc1N(C(=O)c1ccccc1F)c1nc2ccccc2s1	bovine MsrA act 13 | MsrA act confirm inactive
C[C@H]1CCCN1c1ccc2c(c1)O[C@H]1CCN(C1)S2(=O)=O	none (no result: MsrA inhibitor, bovine MsrA act, HTR2A ag)
Oc1ccc(C2C[C@H]3CC[C@@H]2C3)cc1O (stereo not given in full)	none
NC(=NCCc1c[nH]c2ccccc12)NC(=O)OCc1ccccc1	none (no result: MsrA inhibitor, bovine MsrA act, HTR2A ag)
CC(C)(C)OC(=O)NCc1ccccc1/C=C/S(=O)(=O)NCc1ccc(F)cc1	none (no result: MsrA inhibitor, bovine MsrA act, HTR2A ag)
O=[N+]([O-])c1cc(Br)c(O)c(C=Nc2ccc(N3CCOCC3)cc2)c1	bovine MsrA act 10 | MsrA act confirm 7.8
O=C(Nc1ccc2c(c1)OCCO2)NC12CC3CC(CC(C3)C1)C2	bovine MsrA act 9.1 | MsrA act confirm inactive
CCN(CC)c1cc(C)c(C#N)c2nc3ccccc3n12	none
CCOc1ccc(-n2c(SCC(=O)Nc3ccc4c(c3)c3ccccc3n4CC)nnc2-c2cccnc2)cc1	none (no result: MsrA inhibitor, bovine MsrA act, HTR2A ag)
COC(=O)Cn1nnc(N2CCOCC2)n1	bovine MsrA act 8.0 | MsrA act confirm inactive
Cc1ccccc1-n1ncc2c1CC(C)(C)CC2NC(=O)C1CCC1 (stereo not given)	none
